Measurements reported in PubChem BioAssay (NCATS).
Results filed as inconclusive are left out. The source made the active and inactive calls. The call rests on the fitted dose curve; in most records, active means well fitted curve in either direction with a large enough effect (not every such curve was filed as active); inconclusive means small, poorly fitted or top-dose-only effect, or another doubt; inactive means flat fitted curve, though single readings scatter.

test: AP1 Signaling Pathway (AID 357); conditions: ME-180 (cervical carcinoma) AP-1-bla reporter, EGF-induced, beta-lactamase ratio, 5 h; series mostly up to 17.2 µM;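 further: ME-180 reporter cells stimulated with EGF at its EC50 level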
Source text: NCGC Assay Overview: Activator protein-1 (AP-1), a transcription factor, plays an important role in tumor genesis by regulating genes involved in cell proliferation, differentiation, apoptosis, and angiogenesis. AP-1 activity is induced by a complex network of signaling pathways that involves extracellular signals, such as growth factors. The AP-1 protein complex formed from c-Fos and c-Jun binding to the AP-1 response element results in transcriptional activation of genes containing such elements within their promoter. Low molecular weight molecules have been discovered and developed to modulate various components of these signaling pathways, for example, MAP kinase inhibitors. However, many points of pathway modulation remain untested due to the lack of chemical probes making this signaling locus of general interest. Using a beta-lactamase reporter-gene under control of the AP-1 response element, a cell-based assay [CellSensor(TM) AP-1-bla ME-180 developed by Invitrogen Corp.] was used to measure EGF-induced signaling. Library compounds were measured for their ability to modulate positively or negatively the action of EC50 EGF on reporter gene activity. Compounds were screened in a titration series in 1536-well format. Positive and negative modulators were identified based on the AC50 values derived from the screening data.
NCGC Assay Protocol Summary: 2500 cells/5uL in Opti-MEM medium containing 0.5% dialyzed FBS, 0.1 mM NEAA, 1 mM sodium pyruvate and 10 mM HEPES was dispensed into 1536-well plates and cells were cultured at 37 degrees Celsius overnight. […] After centrifugation at 1000 rpm for 2 seconds the plates were incubated at 37 degrees Celsius for 5 hours. 1 uL of CCF4-dye mixture was added to each well. After incubated at room temperature for 2.5 hours the plates were measured on an EnVision plate reader at Excitation 405nm, Emission1=460nm and Emission 2=530nm. The %Activity was determined from the ratio of 460nm/530nm.

outcome, inactive:
O=C1O[C@@H]([C@@H](O)CO)[C@@H](O)[C@H]1O
O=C1OCCN1/N=C\c1ccc([N+](=O)[O-])o1
CCOC(=O)O[C@]1(C(=O)COC(=O)CC)CC[C@@H]2[C@@H]3CCC4=CC(=O)C=C[C@@]4(C)[C@H]3[C@H](O)C[C@]21C
CN[C@H]1[C@@H](O)[C@@H](NC)[C@@H]2O[C@@]3(O)C(=O)C[C@@H](C)O[C@H]3O[C@H]2[C@H]1O
CCC(=O)OCC(=O)[C@@]1(OC(=O)CC)[C@H](C)C[C@@H]2[C@@H]3[C@H]([C@@H](O)C[C@@]21C)[C@]1(C)C=CC(=O)C=C1C[C@@H]3Cl
O=C(O)[C@@H](O)[C@@H](O)[C@@H](O[C@H]1O[C@@H](CO)[C@@H](O)[C@@H](O)[C@@H]1O)[C@@H](O)CO
C[C@@H]1C[C@H](OC(=O)c2ccccc2O)CC(C)(C)C1
COc1ccc([C@@H]2CC(=O)c3c(O)cc(O)cc3O2)cc1O
O=C(O)COCCN1CCN([C@@H](c2ccccc2)c2ccc(Cl)cc2)CC1
CC(C)(C)NC[C@H](O)COc1cccc2c1C[C@@H](O)[C@@H](O)C2
CC(=O)O[C@H]1C[C@@]2(C)[C@H](C[C@@H](O)[C@H]3[C@@]4(C)CC[C@@H](O)[C@@H](C)[C@H]4CC[C@@]32C)C1=C(CCC=C(C)C)C(=O)O
CCc1c(C)[nH]c2c1C(=O)[C@H](CN1CCOCC1)CC2
CCC(=O)O[C@@H]1[C@H](C)O[C@H](O[C@H]2[C@@H](N(C)C)[C@H](O)[C@@H](O[C@@H]3[C@@H](CC=O)C[C@@H](C)[C@@H](O)/C=C\C=C/C[C@@H](C)OC(=O)C[C@@H](OC(=O)CC)[C@H]3OC)O[C@H]2C)C[C@]1(C)O
CS(=O)(=O)c1ccc([C@H](O)[C@H](CF)NC(=O)C(Cl)Cl)cc1
C[C@@]12CC[C@@H]3c4ccc(O)cc4CC[C@H]3[C@H]1C[C@@H](O)[C@H]2O
CC1(C)S[C@@H]2[C@H](NC(=O)C(N)c3ccccc3)C(=O)N2[C@H]1C(=O)O (stereo not given in full)
CC(C)CC(=O)N[C@H](C(=O)N[C@H](C(=O)N[C@@H](CC(C)C)[C@H](O)CC(=O)N[C@@H](C)C(=O)N[C@@H](CC(C)C)[C@H](O)CC(=O)O)C(C)C)C(C)C
C=C1C[C@@]23C[C@]1(O)CC[C@@H]2[C@]12C=C[C@@H](O)[C@](C)(C(=O)O1)[C@H]2[C@H]3C(=O)O
CC[C@H](C)C(=O)O[C@@H]1C[C@H](C)C=C2C=C[C@H](C)[C@@H](CC[C@H]3C[C@@H](O)CC(=O)O3)[C@H]21
CC(=O)N[C@H](CS)C(=O)O
CC(=O)S[C@H]1CC2=CC(=O)CC[C@@]2(C)[C@H]2CC[C@@]3(C)[C@H](CC[C@]34CCC(=O)O4)[C@@H]12
COc1cc2nc(N3CCN(C(=O)[C@@H]4CCCO4)CC3)nc(N)c2cc1OC
COc1cc(N)c(Cl)cc1C(=O)N[C@H]1CCN(CCCOc2ccc(F)cc2)C[C@H]1OC
CNCCC=C1c2ccccc2C=Cc2ccccc21
NS(=O)(=O)c1cc2c(cc1C(F)(F)F)N[C@H](Cc1ccccc1)NS2(=O)=O
C/C(=C(/CCO)SSC[C@@H]1CCCO1)N(C=O)Cc1cnc(C)nc1N
C[C@@]1(O)CCOC(=O)C1
Cc1noc(C)c1-c1nc(Nc2ccncc2)c2ccccc2n1
CO/N=C(\C(=O)N[C@@H]1C(=O)N2C(C(=O)O)=C(COC(N)=O)CS[C@@H]12)c1ccco1
O=c1[nH]c(=O)n([C@@H]2C[C@H](O)[C@H](CO)O2)cc1C(F)(F)F
C[C@@]12CCC(=O)C[C@@H]1CC(=O)[C@H]1[C@H]3CCC[C@]3(C)C(=O)C[C@@H]12 (tested in a mixture with another compound)
CCCCC[C@H](O)/C=C\[C@H]1[C@H](C/C=C\CCCC(=O)O)[C@@H](O)C[C@H]1O (tested in a mixture with another compound)
C[C@@H](C(=O)O)c1ccc(C(=O)c2ccccc2)s1
C#C[C@@]1(O)CC[C@@H]2[C@@H]3CCC4=CC(=O)CC[C@@H]4[C@H]3CC[C@]21CC
CC(=O)[C@@H]1CC[C@@H]2[C@@H]3C[C@H](C)C4=CC(=O)CC[C@@]4(C)[C@H]3[C@H](O)C[C@]21C
C[C@H](N[C@@H](C)COc1ccccc1)[C@H](O)c1ccc(O)cc1
Clc1ccc([C@H](Cn2ccnc2)OCc2c(Cl)cccc2Cl)c(Cl)c1
CC1(C)[C@@H](OC(=O)CCC(=O)O)CC[C@@]2(C)[C@H]1CC[C@@]1(C)[C@H]2C(=O)C=C2[C@H]3C[C@](C)(C(=O)O)CC[C@]3(C)CC[C@@]21C
Clc1ccc(CC[C@H](Cn2ccnc2)Sc2c(Cl)cccc2Cl)cc1
CC(=O)N[C@H]1[C@@H](O[C@@H](C)C(=O)O)[C@H](O)[C@H](CO)O[C@@H]1O
